# According to the supplement of paper PMC6411743:
# ± gives the standard deviation of the averaged measurements. The full data set covers some 6,500 targets. This sample favours those with the largest changes.
# Compound: Nc1ncnc2c1ncn2[C@@H]1O[C@H](COP(=O)(O)OP(=O)(O)OP(=O)(O)O)[C@@H](O)[C@H]1O [adenosine triphosphate]
# Experiment: NP40-soluble protein abundance relative to vehicle (solubility fold change) (ratio); higher = more soluble protein in presence of ATP
# Outline: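 Jurkat crude lysate (Dounce-homogenised) was treated with eight concentrations from 0.1 to 10 mM for 10 min at room temperature, then 3 min at 37 °C. It was solubilised with 0.8% NP40 and benzonase (60 min, 4 °C) and ultracentrifuged, and the supernatant was TMT-labelled for LC-MS/MS. Intensities were vsn-normalised, and the value is the fold change against the NP40-processed vehicle per replicate, from three independent experiments.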
# UniProt Q9NZC7, sequence (Q9NZC7 whole entry): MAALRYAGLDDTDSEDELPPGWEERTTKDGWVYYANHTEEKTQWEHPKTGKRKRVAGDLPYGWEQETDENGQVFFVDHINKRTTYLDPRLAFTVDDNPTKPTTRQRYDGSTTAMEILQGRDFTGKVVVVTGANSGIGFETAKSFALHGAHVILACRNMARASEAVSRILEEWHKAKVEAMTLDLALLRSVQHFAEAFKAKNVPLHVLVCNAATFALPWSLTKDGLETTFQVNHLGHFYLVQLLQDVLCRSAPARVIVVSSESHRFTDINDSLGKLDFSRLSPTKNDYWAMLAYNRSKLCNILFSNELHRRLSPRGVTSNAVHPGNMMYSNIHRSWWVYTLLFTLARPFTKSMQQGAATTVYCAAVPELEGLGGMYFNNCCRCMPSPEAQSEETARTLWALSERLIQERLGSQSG
# UniProt Q9HC36, sequence (Q9HC36 whole entry): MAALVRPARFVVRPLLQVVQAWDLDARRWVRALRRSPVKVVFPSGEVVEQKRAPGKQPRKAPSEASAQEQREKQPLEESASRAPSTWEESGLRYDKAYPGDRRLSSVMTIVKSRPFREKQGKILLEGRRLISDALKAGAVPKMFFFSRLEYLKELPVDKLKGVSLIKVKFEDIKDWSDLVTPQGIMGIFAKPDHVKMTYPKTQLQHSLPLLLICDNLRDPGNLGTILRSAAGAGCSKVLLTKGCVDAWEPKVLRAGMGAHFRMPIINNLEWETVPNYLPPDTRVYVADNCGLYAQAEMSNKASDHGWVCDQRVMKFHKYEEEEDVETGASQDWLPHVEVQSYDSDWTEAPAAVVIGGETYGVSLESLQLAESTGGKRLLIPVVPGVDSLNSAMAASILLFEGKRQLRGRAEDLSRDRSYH
# UniProt Q9HDC9, sequence (Q9HDC9 whole entry): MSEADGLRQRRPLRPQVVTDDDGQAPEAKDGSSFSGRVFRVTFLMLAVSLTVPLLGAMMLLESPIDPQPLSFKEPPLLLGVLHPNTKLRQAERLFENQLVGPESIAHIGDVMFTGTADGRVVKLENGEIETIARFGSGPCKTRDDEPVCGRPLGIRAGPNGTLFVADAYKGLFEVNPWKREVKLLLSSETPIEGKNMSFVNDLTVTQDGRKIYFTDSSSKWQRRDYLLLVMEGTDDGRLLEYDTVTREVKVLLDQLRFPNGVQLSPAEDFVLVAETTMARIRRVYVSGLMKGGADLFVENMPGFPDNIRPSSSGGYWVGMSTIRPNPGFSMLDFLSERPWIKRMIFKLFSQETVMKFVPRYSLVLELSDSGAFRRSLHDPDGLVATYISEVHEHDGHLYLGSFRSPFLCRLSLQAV
# UniProt Q9UG63, sequence (Q9UG63 whole entry): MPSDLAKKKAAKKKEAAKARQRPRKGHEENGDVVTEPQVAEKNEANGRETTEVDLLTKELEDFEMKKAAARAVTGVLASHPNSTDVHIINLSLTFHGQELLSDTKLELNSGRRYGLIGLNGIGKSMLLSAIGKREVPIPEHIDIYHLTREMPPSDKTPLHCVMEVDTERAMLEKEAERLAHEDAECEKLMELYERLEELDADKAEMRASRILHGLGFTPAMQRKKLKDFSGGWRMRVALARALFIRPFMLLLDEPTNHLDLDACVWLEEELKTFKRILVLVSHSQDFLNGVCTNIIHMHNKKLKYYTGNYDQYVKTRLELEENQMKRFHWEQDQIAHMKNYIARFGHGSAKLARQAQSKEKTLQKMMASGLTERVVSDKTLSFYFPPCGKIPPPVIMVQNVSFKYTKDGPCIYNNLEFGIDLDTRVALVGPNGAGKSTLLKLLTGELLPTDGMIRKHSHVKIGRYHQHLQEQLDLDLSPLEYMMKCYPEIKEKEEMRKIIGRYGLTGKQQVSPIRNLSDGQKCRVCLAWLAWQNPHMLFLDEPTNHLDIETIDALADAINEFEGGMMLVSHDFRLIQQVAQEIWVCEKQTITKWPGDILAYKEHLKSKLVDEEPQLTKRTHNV
# UniProt Q9HBH5, sequence (Q9HBH5 whole entry): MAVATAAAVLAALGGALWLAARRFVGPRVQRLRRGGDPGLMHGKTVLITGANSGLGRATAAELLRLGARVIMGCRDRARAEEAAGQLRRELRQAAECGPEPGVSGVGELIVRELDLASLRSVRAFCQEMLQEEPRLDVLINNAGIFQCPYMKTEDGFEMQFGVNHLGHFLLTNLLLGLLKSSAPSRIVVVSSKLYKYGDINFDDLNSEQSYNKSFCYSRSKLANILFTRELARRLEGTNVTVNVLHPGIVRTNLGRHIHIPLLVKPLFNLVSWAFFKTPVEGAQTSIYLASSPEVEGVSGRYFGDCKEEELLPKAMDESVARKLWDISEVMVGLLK
# UniProt Q96PZ0, sequence (Q96PZ0 whole entry): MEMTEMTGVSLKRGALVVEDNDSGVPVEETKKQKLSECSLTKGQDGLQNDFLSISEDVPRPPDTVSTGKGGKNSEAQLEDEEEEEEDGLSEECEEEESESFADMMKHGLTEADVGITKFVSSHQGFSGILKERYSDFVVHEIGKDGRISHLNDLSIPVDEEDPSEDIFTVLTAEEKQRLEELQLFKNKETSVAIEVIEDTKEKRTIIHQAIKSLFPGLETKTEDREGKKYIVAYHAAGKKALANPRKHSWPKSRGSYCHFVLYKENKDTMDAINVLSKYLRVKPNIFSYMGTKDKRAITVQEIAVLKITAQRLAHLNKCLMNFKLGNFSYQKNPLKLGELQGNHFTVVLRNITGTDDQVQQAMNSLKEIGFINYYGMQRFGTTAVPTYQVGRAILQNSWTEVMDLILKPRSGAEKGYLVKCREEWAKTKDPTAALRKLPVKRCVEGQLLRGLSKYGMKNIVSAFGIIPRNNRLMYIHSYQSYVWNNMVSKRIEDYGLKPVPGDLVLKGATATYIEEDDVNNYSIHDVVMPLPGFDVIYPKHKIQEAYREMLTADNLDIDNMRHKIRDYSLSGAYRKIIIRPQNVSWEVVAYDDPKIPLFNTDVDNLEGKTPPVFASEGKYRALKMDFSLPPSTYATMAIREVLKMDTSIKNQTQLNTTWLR
# UniProt Q96GN5, sequence (Q96GN5 whole entry): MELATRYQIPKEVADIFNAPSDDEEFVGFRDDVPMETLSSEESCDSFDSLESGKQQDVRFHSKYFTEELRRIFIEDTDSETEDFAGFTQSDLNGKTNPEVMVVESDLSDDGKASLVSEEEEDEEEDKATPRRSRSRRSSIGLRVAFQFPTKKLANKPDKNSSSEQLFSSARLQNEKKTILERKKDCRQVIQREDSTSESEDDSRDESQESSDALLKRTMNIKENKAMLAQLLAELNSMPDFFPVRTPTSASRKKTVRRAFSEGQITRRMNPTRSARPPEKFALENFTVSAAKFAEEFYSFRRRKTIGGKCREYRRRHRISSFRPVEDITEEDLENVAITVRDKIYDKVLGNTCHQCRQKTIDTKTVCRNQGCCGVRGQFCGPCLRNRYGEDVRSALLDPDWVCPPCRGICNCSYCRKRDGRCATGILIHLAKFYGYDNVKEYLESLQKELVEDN
# UniProt Q9NWB6, sequence (Q9NWB6 whole entry): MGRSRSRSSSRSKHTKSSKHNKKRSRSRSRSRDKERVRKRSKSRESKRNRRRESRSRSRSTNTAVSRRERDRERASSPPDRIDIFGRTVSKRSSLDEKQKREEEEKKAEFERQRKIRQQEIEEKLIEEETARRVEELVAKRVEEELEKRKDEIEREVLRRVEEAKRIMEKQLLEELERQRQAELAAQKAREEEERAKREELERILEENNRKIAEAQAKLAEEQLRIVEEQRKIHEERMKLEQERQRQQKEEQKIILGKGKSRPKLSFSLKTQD
# UniProt Q96AT9, sequence (Q96AT9 whole entry): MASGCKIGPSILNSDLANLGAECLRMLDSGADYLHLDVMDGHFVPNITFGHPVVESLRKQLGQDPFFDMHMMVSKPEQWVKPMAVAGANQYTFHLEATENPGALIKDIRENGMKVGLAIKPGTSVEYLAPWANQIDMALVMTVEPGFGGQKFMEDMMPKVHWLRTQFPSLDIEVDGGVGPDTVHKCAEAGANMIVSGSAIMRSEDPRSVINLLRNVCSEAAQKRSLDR
# UniProt Q9NYK6, sequence (Q9NYK6 whole entry): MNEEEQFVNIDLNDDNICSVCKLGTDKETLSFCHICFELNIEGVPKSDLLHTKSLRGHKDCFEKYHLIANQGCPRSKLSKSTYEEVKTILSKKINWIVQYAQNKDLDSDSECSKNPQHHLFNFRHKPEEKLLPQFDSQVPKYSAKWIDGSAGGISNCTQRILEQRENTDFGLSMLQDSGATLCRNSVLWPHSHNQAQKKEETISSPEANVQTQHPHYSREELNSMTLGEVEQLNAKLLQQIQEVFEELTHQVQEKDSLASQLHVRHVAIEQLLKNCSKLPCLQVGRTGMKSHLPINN
# UniProt Q9NYP7, sequence (Q9NYP7 whole entry): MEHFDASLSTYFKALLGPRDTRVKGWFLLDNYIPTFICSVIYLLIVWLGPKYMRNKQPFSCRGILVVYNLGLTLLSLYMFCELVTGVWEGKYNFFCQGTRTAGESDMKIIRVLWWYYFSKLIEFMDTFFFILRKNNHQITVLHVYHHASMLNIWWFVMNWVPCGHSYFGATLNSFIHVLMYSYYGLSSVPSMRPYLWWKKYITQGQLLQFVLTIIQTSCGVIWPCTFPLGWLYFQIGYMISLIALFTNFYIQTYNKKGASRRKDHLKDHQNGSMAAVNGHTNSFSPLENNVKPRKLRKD
# UniProt Q9NWZ3, sequence (Q9NWZ3 whole entry): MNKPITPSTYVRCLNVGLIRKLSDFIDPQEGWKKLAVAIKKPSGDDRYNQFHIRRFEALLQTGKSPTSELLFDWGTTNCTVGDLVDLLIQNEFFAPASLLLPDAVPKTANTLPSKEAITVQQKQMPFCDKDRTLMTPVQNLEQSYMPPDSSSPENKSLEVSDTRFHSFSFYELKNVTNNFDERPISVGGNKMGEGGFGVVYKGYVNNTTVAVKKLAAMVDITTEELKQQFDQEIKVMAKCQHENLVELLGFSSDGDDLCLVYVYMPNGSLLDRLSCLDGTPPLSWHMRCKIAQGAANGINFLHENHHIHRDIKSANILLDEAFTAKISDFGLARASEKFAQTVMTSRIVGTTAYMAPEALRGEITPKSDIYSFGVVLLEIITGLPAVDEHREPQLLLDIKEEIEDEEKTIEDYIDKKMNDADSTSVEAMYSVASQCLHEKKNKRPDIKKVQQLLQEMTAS
target,measurement,setting,value
UniProt Q96AT9|Q96AT9-2,NP40-soluble protein abundance,concentration: 1mM,1.06 ± 0.092
same,NP40-soluble protein abundance,concentration: 2mM,1.07 ± 0.047
same,NP40-soluble protein abundance,concentration: 4mM,1.06 ± 0.075
same,NP40-soluble protein abundance,concentration: 6mM,1.05 ± 0.073
same,NP40-soluble protein abundance,concentration: 8mM,0.991 ± 0.064
same,NP40-soluble protein abundance,concentration: 10mM,0.993 ± 0.048
UniProt Q96NT0|B8ZZ99,NP40-soluble protein abundance,concentration: 1mM,0.832 ± 0.11
same,NP40-soluble protein abundance,concentration: 2mM,0.87 ± 0.12
same,NP40-soluble protein abundance,concentration: 4mM,0.886 ± 0.061
same,NP40-soluble protein abundance,concentration: 6mM,0.84 ± 0.16
same,NP40-soluble protein abundance,concentration: 8mM,0.863 ± 0.11
same,NP40-soluble protein abundance,concentration: 10mM,0.849 ± 0.16
UniProt Q9HC36,NP40-soluble protein abundance,concentration: 1mM,1.11 ± 0.06
same,NP40-soluble protein abundance,concentration: 2mM,1.29 ± 0.068
same,NP40-soluble protein abundance,concentration: 4mM,1.57 ± 0.13
same,NP40-soluble protein abundance,concentration: 6mM,1.8 ± 0.21
same,NP40-soluble protein abundance,concentration: 8mM,2.03 ± 0.2
same,NP40-soluble protein abundance,concentration: 10mM,2.37 ± 0.32
UniProt Q9NYP7|Q9NYP7-2,NP40-soluble protein abundance,concentration: 1mM,1.07 ± 0.19
same,NP40-soluble protein abundance,concentration: 2mM,1.05 ± 0.12
same,NP40-soluble protein abundance,concentration: 4mM,1.05 ± 0.14
same,NP40-soluble protein abundance,concentration: 6mM,0.94 ± 0.15
same,NP40-soluble protein abundance,concentration: 8mM,1.09 ± 0.17
same,NP40-soluble protein abundance,concentration: 10mM,1.01 ± 0.056
RDH14 (UniProt Q9HBH5),NP40-soluble protein abundance,concentration: 1mM,0.997 ± 0.049
same,NP40-soluble protein abundance,concentration: 2mM,1.01 ± 0.0098
same,NP40-soluble protein abundance,concentration: 4mM,1.03 ± 0.043
same,NP40-soluble protein abundance,concentration: 6mM,0.998 ± 0.056
same,NP40-soluble protein abundance,concentration: 8mM,1.05 ± 0.037
same,NP40-soluble protein abundance,concentration: 10mM,1.01 ± 0.035
IRAK4 (UniProt Q9NWZ3),NP40-soluble protein abundance,concentration: 1mM,1.02 ± 0.042
same,NP40-soluble protein abundance,concentration: 2mM,1.03 ± 0.045
same,NP40-soluble protein abundance,concentration: 4mM,1.01 ± 0.051
same,NP40-soluble protein abundance,concentration: 6mM,0.985 ± 0.057
same,NP40-soluble protein abundance,concentration: 8mM,0.996 ± 0.043
same,NP40-soluble protein abundance,concentration: 10mM,0.988 ± 0.047
UniProt Q9UG63|Q9UG63-2,NP40-soluble protein abundance,concentration: 1mM,1.09 ± 0.033
same,NP40-soluble protein abundance,concentration: 2mM,1.15 ± 0.039
same,NP40-soluble protein abundance,concentration: 4mM,1.42 ± 0.019
same,NP40-soluble protein abundance,concentration: 6mM,1.67 ± 0.095
same,NP40-soluble protein abundance,concentration: 8mM,2.16 ± 0.093
same,NP40-soluble protein abundance,concentration: 10mM,2.59 ± 0.25
UniProt Q96II8|Q96II8-2|Q96II8-4,NP40-soluble protein abundance,concentration: 1mM,1.17 ± 0.11
same,NP40-soluble protein abundance,concentration: 2mM,1.21 ± 0.057
same,NP40-soluble protein abundance,concentration: 4mM,1.2 ± 0.035
same,NP40-soluble protein abundance,concentration: 6mM,1.22 ± 0.078
same,NP40-soluble protein abundance,concentration: 8mM,1.17 ± 0.068
same,NP40-soluble protein abundance,concentration: 10mM,1.21 ± 0.034
PUS7 (UniProt Q96PZ0),NP40-soluble protein abundance,concentration: 1mM,0.969 ± 0.059
same,NP40-soluble protein abundance,concentration: 2mM,0.974 ± 0.057
same,NP40-soluble protein abundance,concentration: 4mM,0.967 ± 0.034
same,NP40-soluble protein abundance,concentration: 6mM,0.941 ± 0.076
same,NP40-soluble protein abundance,concentration: 8mM,0.963 ± 0.03
same,NP40-soluble protein abundance,concentration: 10mM,0.968 ± 0.036
ARGLU1 (UniProt Q9NWB6),NP40-soluble protein abundance,concentration: 1mM,1.72 ± 0.14
same,NP40-soluble protein abundance,concentration: 2mM,1.86 ± 0.18
same,NP40-soluble protein abundance,concentration: 4mM,2.03 ± 0.26
same,NP40-soluble protein abundance,concentration: 6mM,2.27 ± 0.22
same,NP40-soluble protein abundance,concentration: 8mM,2.33 ± 0.28
same,NP40-soluble protein abundance,concentration: 10mM,2.44 ± 0.27
MRPL38 (UniProt Q96DV4),NP40-soluble protein abundance,concentration: 1mM,1.04 ± 0.035
same,NP40-soluble protein abundance,concentration: 2mM,0.869 ± 0.076
same,NP40-soluble protein abundance,concentration: 4mM,0.87 ± 0.08
same,NP40-soluble protein abundance,concentration: 6mM,0.925 ± 0.3
same,NP40-soluble protein abundance,concentration: 8mM,0.86 ± 0.15
same,NP40-soluble protein abundance,concentration: 10mM,0.839 ± 0.15
UniProt Q9NZC7|Q9NZC7-2,NP40-soluble protein abundance,concentration: 1mM,1.028 ± 0.01
same,NP40-soluble protein abundance,concentration: 2mM,1.04 ± 0.073
same,NP40-soluble protein abundance,concentration: 4mM,1.04 ± 0.1
same,NP40-soluble protein abundance,concentration: 6mM,1.08 ± 0.13
same,NP40-soluble protein abundance,concentration: 8mM,1.06 ± 0.073
same,NP40-soluble protein abundance,concentration: 10mM,1.2 ± 0.29
UniProt Q9HDC9,NP40-soluble protein abundance,concentration: 1mM,1.03 ± 0.13
same,NP40-soluble protein abundance,concentration: 2mM,1 ± 0.11
same,NP40-soluble protein abundance,concentration: 4mM,0.936 ± 0.039
same,NP40-soluble protein abundance,concentration: 6mM,0.903 ± 0.13
same,NP40-soluble protein abundance,concentration: 8mM,0.953 ± 0.06
same,NP40-soluble protein abundance,concentration: 10mM,0.953 ± 0.079
UniProt Q9NYK6|Q9NYK6-3,NP40-soluble protein abundance,concentration: 1mM,1.09 ± 0.13
same,NP40-soluble protein abundance,concentration: 2mM,1.02 ± 0.026
same,NP40-soluble protein abundance,concentration: 4mM,1.04 ± 0.011
same,NP40-soluble protein abundance,concentration: 6mM,1.05 ± 0.089
same,NP40-soluble protein abundance,concentration: 8mM,0.99 ± 0.066
same,NP40-soluble protein abundance,concentration: 10mM,1.05 ± 0.026
UniProt Q96GN5|Q96GN5-4|Q96GN5-2,NP40-soluble protein abundance,concentration: 1mM,1.09 ± 0.19
same,NP40-soluble protein abundance,concentration: 2mM,1.16 ± 0.23
same,NP40-soluble protein abundance,concentration: 4mM,1.23 ± 0.36
same,NP40-soluble protein abundance,concentration: 6mM,1.29 ± 0.35
same,NP40-soluble protein abundance,concentration: 8mM,1.34 ± 0.41
same,NP40-soluble protein abundance,concentration: 10mM,1.42 ± 0.57
UniProt Q96N16|Q96N16-2,NP40-soluble protein abundance,concentration: 1mM,1.17 ± 0.24
same,NP40-soluble protein abundance,concentration: 2mM,1.27 ± 0.16
same,NP40-soluble protein abundance,concentration: 4mM,1.28 ± 0.24
same,NP40-soluble protein abundance,concentration: 6mM,1.37 ± 0.19
same,NP40-soluble protein abundance,concentration: 8mM,1.27 ± 0.23
same,NP40-soluble protein abundance,concentration: 10mM,1.36 ± 0.17
UniProt Q9NVI7-2,NP40-soluble protein abundance,concentration: 1mM,1.54 ± 0.05
same,NP40-soluble protein abundance,concentration: 2mM,1.64 ± 0.086
same,NP40-soluble protein abundance,concentration: 4mM,1.8 ± 0.086
same,NP40-soluble protein abundance,concentration: 6mM,1.89 ± 0.29
same,NP40-soluble protein abundance,concentration: 8mM,2.2 ± 0.2
same,NP40-soluble protein abundance,concentration: 10mM,2.35 ± 0.26
